Drawing on PubChem BioAssay (NCATS), this text covers Potency for 40 compounds.

Molecules are shown by their SMILES. Inconclusive results are not listed. Entries that show only a call come without a potency. The source made the active and inactive calls. Calls come from the whole dose curve; as a rule, active = well fitted cell-killing curve with a large enough effect; inconclusive = small, poorly fitted or top-dose-only effect; inactive = flat fitted curve, though single readings scatter.
Potency is the fitted concentration of half-maximal effect.

The assay is described as follows: Quantitative highthroughput screen to assess conditional lethalithy of P12 Ichikawa cells grown in RPMI1640 with dialyzed fetal bovine serum (RPMI+ds) (AID 1963880). Note: nearly all actives have a fitted effect of over 35% in size. As to conditions: ATP luminescence, 48 h; Potency: P12-Ichikawa viability; series mostly up to 45.8 µM. The text has this:
Assay Provider: Jason Cantor Ph.D.
Department of Biochemistry
University of Wisconsin-Madison, Madison, WI, USA
Chemical screening studies have identified drug sensitivities across hundreds of cancer cell lines but most putative therapeutics fail to translate. Discovery and development of drug candidates in models that more accurately reflect nutrient levels in human blood is a major challenge. Here we performed high-throughput screens in conventional versus Human Plasma-Like Medium (HPLM) to identify compounds that were "missed" when screening using the artificial culture condition. Sets of conditional anticancer compounds spanned phases of clinical development and included non-oncology drugs were assessed. […] We also traced conditional phenotypes for several chemotherapeutics to availability of HPLM-specific metabolites and confirmed others for compounds whose reported targets are encoded by nonessential genes. Our findings establish generalizable strategies for exploiting conditional lethality in HPLM to reveal therapeutic candidates and mechanisms of action in cancer cells.
Described herein are the results of each viability screens against three cell lines: NOMO1 (an acute myeloid leukemia cell line); P12-Ichikawa (a T-cell acute lymphoblastic leukemia); and SEM (a B-cell ALL). Each assay was screened using 3 different cell culture media: homemade human plasma-Like medium with 10% dialyzed fetal bovine serum (HPLM+ds); RPMI1640 with 10% untreated FBS and 5mM glucose (RPMI+s); and RPMI1640 with 10% dialyzed fetal bovine serum and 5 mM glucose (RPMI+ds).
PROTOCOL TABLE (as described by Inglese J, Shamu CE and Guy RK. 2007)
SEQUENCE No. (e.g., 1, 2, 3, etc.); […] (e.g., Cells, Incubation, Reagent, etc.); VALUE and DESCRIPTION.
1; Cells; 5 uL; white, solid bottom 1536-well Greiner assay plate.
2; Compounds; 23 nL; Kalypsis pin tool (Wako USA) equipped with a 1536-well pin head to transfer to the assay plates.
3; Incubation; 48 hours; 37C incubation.
4; Reagent; 3 uL; CellTiter Glo (Promega).
5; Incubation; 5 min, room temperature
6; Detection; Luminescence, Viewlux PerkinElmer.
NOTES (numbers refer to Sequence numbers above)
1. Briefly, 5 ul of cell reagent was dispensed using a Multidrop Combi Dispenser. The NOMO1 and SEM cells were plated at 500 cells/well and the P12-Ichikawa line at 1000 cells/well.
2. After seeding the cells, 23 nL of MIPE 4.1 library compounds (in DMSO) were added to each plate using a Kalypsys 1536 Pintool dispenser. Bortezomib at final concentration of […] and DMSO were added to each plate as positive and negative controls respectively. For each screen, MIPE 4.1 compounds were added over an eleven-point concentration range […] in 3-fold dilutions.
3. Each plate was covered with a stainless steel gasketed lid to prevent evaporation and incubated for 48 hour at 37C, 95% relative humidity, and 5% CO2.
4-5. Three microliter CellTilter-GloTM luminescent substrate mix (Promega) reagent was added to the assay plate and incubated at room temperature for 5 min.
6. The luminescence signal was measured using a ViewLux (PerkinElmer) multiplate reader with a 2 second exposure time per plate. Data for each compound were normalized as percent viability such that measurements for DMSO and the empty well controls in each plate were defined as 100% and 0%, respectively.
`c1cc2c(cc1[C@H]1OC[C@H]3[C@H]1CO[C@H]3c1ccc3c(c1)OCO3)OCO2`: the Potency result is “inactive”.
To `CC(C)N(CCNC(=O)CN1CCCC1=O)C(C)C` belongs “inactive”.
To `O=C(NCC1CCOCC1)c1cnc(Nc2ccc(Cl)cc2Cl)nc1C(F)(F)F` belongs “inactive”; to `C[C@](O)(COc1ccc(C#N)cc1)C(=O)Nc1ccc(C#N)c(C(F)(F)F)c1`, “inactive”.
To `C[C@]12CC[C@H]3[C@@H](CCC4=CC(=O)CC[C@@]43C)[C@H]1CC[C@H]2O` belongs “inactive”; to `C[C@@H]1CC[C@@]2(OC1)O[C@H]1C[C@H]3[C@@H]4CC=C5C[C@@H](O[C@@H]6O[C@H](CO)[C@@H](O[C@@H]7O[C@@H](C)[C@H](O)[C@@H](O)[C@@H]7O)[C@H](O)[C@@H]6O[C@@H]6O[C@@H](C)[C@H](O)[C@@H](O)[C@@H]6O)CC[C@]5(C)[C@@H]4CC[C@]3(C)[C@@H]1[C@H]2C`, 23.5 µM (active).
For `O=C(O)c1nn(Cc2ccc(Cl)cc2Cl)c2ccccc12`, the Potency result is “inactive”.
With `Cc1ccccc1-n1c(Cn2ncc3c(N)ncnc32)nc2cccc(C)c2c1=O`, the Potency is 3.32 µM (active).
As to `CC(C)[C@]12O[C@@H]1[C@@H]1O[C@]13[C@]1(O[C@H]1C[C@@H]1C4=C(CC[C@@]13C)C(=O)OC4)[C@H]2O`, the Potency was 0.0012 µM (active).
To `CC(=O)Nc1ccc(OC[C@](C)(O)C(=O)Nc2ccc([N+](=O)[O-])c(C(F)(F)F)c2)cc1` belongs “inactive”; to `CC(=O)O[C@@]12CO[C@H]1C[C@H](O)[C@@]1(C)C(=O)[C@H](O)C3=C(C)[C@@H](O)C[C@@](O)([C@@H](OC(=O)c4ccccc4)[C@@H]21)C3(C)C`, 11.8 µM (active); to `C#C[C@]1(O)C=C[C@@H]2[C@@H]3CCC4=CC(=O)CC[C@@H]4[C@H]3CC[C@@]21CC`, “inactive”.
With `CNCC(O)c1ccc(O)cc1` (stereo not given), the Potency result was “inactive”.
To `CN1C(=O)CCS(=O)(=O)C1c1ccc(Cl)cc1` (stereo not given) belongs “inactive”; to `CN(C)CCc1ccc(O)cc1`, “inactive”.
To `Cc1ncc(OC[C@@]2(c3cccc(F)c3)C[C@H]2C(=O)Nc2ccc(F)cn2)c(C)n1` belongs “inactive”.
To `Oc1ccc2c3c1O[C@H]1c4[nH]c5c(c4C[C@@]4(O)[C@@H](C2)N(CC2CC2)CC[C@]314)C[C@@]1(O)[C@H]2Cc3ccc(O)c4c3[C@@]1(CCN2CC1CC1)[C@H]5O4` belongs “inactive”; to `C#CCN(C)[C@H](C)Cc1ccccc1`, “inactive”; to `COc1ccc(C(=O)c2c(C)n(CCN3CCOCC3)c3ccccc23)cc1`, “inactive”.
Take `COc1ccc(C(CN(C)C)C2(O)CCCCC2)cc1` (stereo not given): the Potency entry was “inactive”.
To `O=P1(NCCCl)OCCCN1CCCl` (stereo not given) belongs “inactive”.
To `CN[C@@H]1Cc2cccc3[nH]c(=O)n(c23)C1` belongs “inactive”; to `O=c1[nH]c2ccc(Cl)cc2c(N[C@@H]2CN3CCC2CC3)c1-c1nc2ccccc2[nH]1`, 0.372 µM (active); to `CN1C(=O)COc2c(C(=O)NC3CN4CCC3CC4)cc(Cl)cc21` (stereo not given), “inactive”.
To `O=S(=O)(F)Cc1ccccc1` belongs “inactive”.
Regarding `CCCC(C)(COC(N)=O)COC(=O)NC(C)C` (stereo not given), the Potency result was “inactive”.
To `COC1=C[C@@H]2[C@@H]3Cc4ccc(OC)c(O)c4[C@]2(CCN3C)CC1=O` belongs “inactive”; to `CC(C)(C)[C@]1(O)C[C@@H]2OC(=O)C[C@@]23C(=O)O[C@@H]2OC(=O)[C@H](O)C213` (stereo not given in full), “inactive”; to `C[C@@]12OC(=O)[C@]1([C@@H](O)[C@@H]1C=CCCC1)NC(=O)[C@H]2CCCl`, 0.187 µM (active).
To `CC(O)=C(C#N)C(=O)Nc1cc(Br)ccc1Br` belongs “inactive”.
`C[C@@H]1CC[C@H]2[C@@H](C)C(=O)O[C@@H]3O[C@@]4(C)CC[C@H]1[C@]32OO4`: the Potency entry is “inactive”.
To `O=[N+]([O-])c1ncc[nH]1` belongs “inactive”; to `O=C1CCC[C@@H]2[C@H]3CCCN4CCC[C@@H](CN12)[C@@H]34`, “inactive”; to `O=C(Oc1ccc([N+](=O)[O-])cc1)N1CCN(Cc2cccc(Oc3ccccc3)c2)CC1`, “inactive”.
As for `C#CC1(O)CCC2C3CCC4=CC(=O)CCC4(C)C3CCC21C` (stereo not given), the Potency entry is “inactive”.
To `CCOC(=O)c1cncn1[C@H](C)c1ccccc1` belongs “inactive”; to `COC[C@H]1OC(=O)c2coc3c2[C@@]1(C)C1=C(C3=O)C2CCC(=O)[C@@]2(C)C[C@H]1OC(C)=O` (stereo not given in full), “inactive”; to `CC(C)c1cccc(C(C)C)c1O`, “inactive”.
To `CN(C)CCN(C)CCc1ccc(Cl)c(Cl)c1` belongs “inactive”; to `Cc1cccc(C)c1NC(=O)CN1CCCC1=O`, “inactive”.
